These results are taken from PMC4336329 (PLoS ONE, 2015).

The structures appear in SMILES notation. In all, about 310,000 compounds went through this assay and about 14,000 (4.5%) showed an effect of 50% or more. The effect is printed as a negative number. Shown is part of a subset that was picked to be rich in strong results.
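Further: peak tail current of the secondary pulse compared with the same well before compound.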

Sequence of human ether-à-go-go-related gene (hERG) potassium channel (Q12809 whole entry, looked up): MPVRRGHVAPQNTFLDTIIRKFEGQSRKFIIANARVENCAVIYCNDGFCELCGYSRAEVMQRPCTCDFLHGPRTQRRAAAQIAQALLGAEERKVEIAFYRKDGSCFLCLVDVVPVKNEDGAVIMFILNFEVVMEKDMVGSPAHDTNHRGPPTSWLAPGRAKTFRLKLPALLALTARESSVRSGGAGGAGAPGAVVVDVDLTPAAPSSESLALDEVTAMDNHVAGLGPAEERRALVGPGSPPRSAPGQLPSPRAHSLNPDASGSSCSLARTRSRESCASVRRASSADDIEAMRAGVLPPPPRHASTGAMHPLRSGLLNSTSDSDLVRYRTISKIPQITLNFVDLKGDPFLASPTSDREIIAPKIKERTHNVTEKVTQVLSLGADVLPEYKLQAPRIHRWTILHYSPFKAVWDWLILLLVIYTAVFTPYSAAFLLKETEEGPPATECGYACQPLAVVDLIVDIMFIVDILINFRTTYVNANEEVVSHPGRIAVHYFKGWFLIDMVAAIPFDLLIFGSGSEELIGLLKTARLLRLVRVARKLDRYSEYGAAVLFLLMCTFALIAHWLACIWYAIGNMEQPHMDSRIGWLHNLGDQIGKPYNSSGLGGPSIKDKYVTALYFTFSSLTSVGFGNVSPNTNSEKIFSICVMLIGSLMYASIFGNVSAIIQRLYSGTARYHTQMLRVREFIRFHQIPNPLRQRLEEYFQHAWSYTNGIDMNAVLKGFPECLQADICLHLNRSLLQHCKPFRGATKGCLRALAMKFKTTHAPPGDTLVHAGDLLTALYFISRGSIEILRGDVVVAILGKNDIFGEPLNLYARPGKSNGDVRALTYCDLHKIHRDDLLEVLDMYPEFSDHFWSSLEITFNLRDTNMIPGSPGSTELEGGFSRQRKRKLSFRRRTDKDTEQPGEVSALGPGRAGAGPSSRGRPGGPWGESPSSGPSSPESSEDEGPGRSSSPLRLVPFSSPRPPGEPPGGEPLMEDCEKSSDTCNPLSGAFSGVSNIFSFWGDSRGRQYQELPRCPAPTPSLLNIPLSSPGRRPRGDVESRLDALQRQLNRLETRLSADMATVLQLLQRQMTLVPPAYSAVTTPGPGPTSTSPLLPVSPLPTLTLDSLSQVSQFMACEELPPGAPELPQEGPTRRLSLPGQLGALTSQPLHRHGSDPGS

The assay concerns the target human ether-à-go-go-related gene (hERG) potassium channel (human, UniProt Q12809). Description: primary screen, population patch clamp on CHO cells stably expressing hERG; higher = less effect of the substance.
Take `COc1ccc(/C=N/NC(=O)c2ccn[nH]2)cc1CN1CCOCC1`: the “hERG current change (%, negative = inhibition) at 10uM” value stood at -14.8%.
The same measure for `O=C(O)CN1C(=O)/C(=C\c2ccccc2OCc2ccc(Cl)cc2)SC1=S`: 15.3%.
Next, `O=C(NCCc1ccco1)C(=O)NCC1CCCN1S(=O)(=O)c1ccccc1` (stereo not drawn): -33.5%.
The same measure for `COc1ccc(-c2csc(N3CCN(S(=O)(=O)c4ccc5c(c4)NC(=O)CO5)CC3)n2)cc1`: 17.2%; for `COc1ccccc1C1CCN(Cc2c(C)[nH]c3ccccc23)CC1`: -64.4%; for `Cc1cc(-c2ccc(C)c(S(=O)(=O)NCCCN3CCN(c4ccccc4F)CC3)c2)on1`: 10.3%.
On to `COC(=O)c1cc(S(=O)(=O)NCC2CCN(Cc3ccc(F)cc3)CC2)cn1C`, for which the “hERG current change (%, negative = inhibition) at 10uM” value amounted to -19.6%.
With `CC(=O)c1c(C)nc(-c2ccc3c(c2)OCO3)n1O`, the “hERG current change (%, negative = inhibition) at 10uM” value is recorded as 0.643%.
Next, `O=C(NCCCN1CCCC1=O)c1cc(-c2ccc3c(c2)OCO3)nc2ccccc12`: -4.06%.
Next, `Cc1cccc(OCC(=O)OCC(=O)N2CCN(C(=O)c3ccco3)CC2)c1C`: -31.8%; `Cc1noc(N)c1C1(O)C(=O)Nc2c(Cl)cc(Cl)cc21` (stereo not drawn): 0.32%.
The same measure for `Cc1cccc(C)c1NC(=O)COC(=O)c1cccnc1`: 4.43%; for `COc1cccc(CN2CCN(Cc3ccc4c(NC(C)=O)cccc4n3)CC2CCO)c1` (stereo not drawn): 5.13%; for `CN(CC(O)COC(c1ccccc1)c1ccccc1)C1CCCCC1` (stereo not drawn): -68.4%.
As for `O=C(C[n+]1cc(-c2ccc(F)cc2)n2c1CCC2)Nc1nc(-c2ccccc2)cs1.[Cl-]`, the “hERG current change (%, negative = inhibition) at 10uM” value is given as -11.1%.
In the case of `CC[C@]12CCCN3CCc4c(n(c5ccccc45)C(=O)C1)C32` (stereo partly drawn), the “hERG current change (%, negative = inhibition) at 10uM” value was -65.7%.
Next, `Cc1ccc(N2CC(C(=O)NCc3nnnn3-c3ccc(C)c(C)c3)CC2=O)cc1` (stereo not drawn): -19.8%; `CCCCN(CCCC)CC(O)CN(c1cc([N+](=O)[O-])ccc1OC)S(=O)(=O)c1ccccc1` (stereo not drawn): -67%; `CCOC(=O)c1ccccc1N/C=C/C(=O)c1cccs1`: -14.9%.
Next, `COc1ccc(CN2CCC(n3nccc3NC(=O)c3cccc(F)c3)CC2)cc1O`: -80.4%; `CC1CCC(C(C)C)C(OCC(O)CNC(C)c2ccccc2)C1.Cl` (stereo not drawn): 0.875%.
Next, `COc1ccc(N2CC(C)Cn3c2nc2c3c(=O)[nH]c(=O)n2C)cc1` (stereo not drawn): -24.3%.
`CCCCN(CCCC)C(=O)/C=C/c1cccc([N+](=O)[O-])c1`: the “hERG current change (%, negative = inhibition) at 10uM” value is recorded as -68%.
Next, `CN(Cc1nc(-c2cnccn2)no1)Cc1cccc2ccccc12`: -2.31%.
Next, `Cc1ccc(N2C(=O)CC(c3ccsc3)C3=C2CC(C)(C)CC3=O)cc1` (stereo not drawn): 3.75%; `Cc1ccc(C)c(S(=O)(=O)N2CCN(CC(=O)Nc3sccc3C#N)CC2)c1`: -57.7%; `Cc1cc(C)n(CCOc2ccc(Br)cc2)n1`: 1.08%.
The same measure for `COC(=O)C1=C(C)N(CCC2=CCCCC2)C(=O)C1`: 1.46%; for `CC1Sc2ccc(S(=O)(=O)CCC(=O)Nc3ccccc3Cl)cc2NC1=O` (stereo not drawn): 4.08%; for `CSCC[C@H](NC(=O)OC(C)(C)C)c1nnc(SCc2ccc(F)cc2)o1`: -46.2%.
As to `COc1ccc(C(=O)C2CCCN(Cc3cccn3-c3nccs3)C2)cc1F` (stereo not drawn), the “hERG current change (%, negative = inhibition) at 10uM” value is given as -83.5%.
Consider `CN1CCN(/N=C/c2nc(-c3ccccc3)n3ccccc23)CC1`, for which the “hERG current change (%, negative = inhibition) at 10uM” value is recorded as -19.9%.
Next, `Cc1nnc(SCC(=O)NC2CCCc3ccccc32)n1-c1ccccc1` (stereo not drawn): -0.602%.
For `Cc1cc(Cl)ccc1C(=O)C1CCCN(C2CCSCC2)C1` (stereo not drawn), the “hERG current change (%, negative = inhibition) at 10uM” value was -74.3%.
Next, `Cc1cc(C(=O)N2CCCC(N3CCN(c4ccc(F)cc4)CC3)C2)c(C)o1` (stereo not drawn): -59.1%.
The same measure for `COc1ccccc1CNC(=O)COC(=O)c1cc([N+](=O)[O-])ccc1N1CCOCC1`: -48.9%.
The same measure for `Cc1ccc(S(=O)(=O)C(CCC(=O)c2ccc(Cl)cc2)C(N)=O)cc1` (stereo not drawn): -28.9%.
As to `Brc1ccc(Nc2c3c(nc4ncnn24)CCC3)cc1`, the “hERG current change (%, negative = inhibition) at 10uM” value was -21.4%.
The same measure for `COc1ccc(-c2cc3nc(C)c(CCC(=O)NCc4ccco4)c(C)n3n2)c(OC)c1`: -12.9%; for `CCOC(=O)C(CC)Sc1nnc2cc(C)c3ccccc3n12` (stereo not drawn): -38%; for `CC(=O)NCC(O)c1ccc([N+](=O)[O-])cc1` (stereo not drawn): 13.6%.
The same measure for `Cc1cc(C)n(C(C)CC(=O)Nc2ccc(-c3ccno3)cc2)n1` (stereo not drawn): 1.47%; for `CCOC(=O)c1ccc(NC(=O)CN2CCN(c3ccccc3)CC2)cc1`: 5.34%.
Next, `Cc1ccc(C2=NS(=O)(=O)N(C)C(C(=O)NCc3ccco3)=C2)cc1`: -58.4%.
In the case of `Nc1nc(-c2ccco2)cs1`, the “hERG current change (%, negative = inhibition) at 10uM” value stood at 9.88%.
The same measure for `CCn1ncc(Br)c1C(=O)Nc1cc(C(=O)OC)ccc1C(=O)OC`: -3.95%; for `COc1cc2c(cc1OC)CN(C(=O)CNC(=O)c1ccc(OC(F)F)cc1)CC2`: -52.5%.
The same measure for `CCN(CC(=O)Nc1ccc2c(c1)OCCO2)S(=O)(=O)c1cccs1`: -4.54%; for `CCN(CC)C(=O)CSc1ncnc2c1cnn2-c1ccccc1`: -14.2%.
Consider `COCCNC(=O)C1(C)C=CC2(CCCCC2)N1C(=O)c1ccccc1` (stereo not drawn), for which the “hERG current change (%, negative = inhibition) at 10uM” value was 5.19%.
Take `CCn1c(COc2cccc(C)c2)nnc1SCC(=O)Nc1cccc(C(=O)OC)c1`: the “hERG current change (%, negative = inhibition) at 10uM” value is -2.45%.
Next, `O=C(CCC(=O)N1CCN(c2ccc(F)cc2)CC1)c1ccccc1`: -12.7%.
Consider `CCCCN(CCCC)CCCNC(=O)CN1C(=O)COc2ccc(S(=O)(=O)N3CCC(C)CC3)cc21`, for which the “hERG current change (%, negative = inhibition) at 10uM” value was -74.8%.
Take `Cc1ccccc1C(=O)N1CCC(C(=O)Nc2ccccn2)CC1`: the “hERG current change (%, negative = inhibition) at 10uM” value is given as 11.9%.
In the case of `CC(C)CCNC(=O)[C@H](Cc1ccccc1)N1Cc2ccccc2C1=O`, the “hERG current change (%, negative = inhibition) at 10uM” value worked out at -11.6%.
Turning to `COc1ccc(C)cc1NC(=O)NNC(=O)c1cc2ccccc2cc1O`, the “hERG current change (%, negative = inhibition) at 10uM” value is 12.1%.
Next, `CCOC(=O)CSc1nnc([C@H](Cc2ccccc2)NC(=O)OC(C)(C)C)o1`: -14.3%.
The same measure for `CCN(CC)CCNC(=O)c1ccccc1N`: -5.76%.
The same measure for `COC(=O)Cn1cc(C(=O)OC)c2ccccc21`: -4.51%.
As for `CCCC(=O)N1CCN(c2ccc([N+](=O)[O-])cc2Cl)CC1`, the “hERG current change (%, negative = inhibition) at 10uM” value is -52.2%.
